Test system: CSF1R-autoinhibited
Settings: concentration: 1 μM, replicates: in singlicate; n = 1
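Also: KINOMEscan kinase panel screen.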

| Structure (SMILES) | %Inh [%] |
| --- | --- |
| Clc1cc(Nc2ncnc3cc[nH]c23)ccc1OCc1ccccn1 | 0 |
| O=C(Nc1ccccc1F)NC1CCN(c2ccnc(Nc3ccc(F)cc3)n2)C1 (stereo not shown) [GSK1379722] | 7 |
| Cc1ccc(O)cc1Nc1cc(C(F)(F)F)nc2ccc(-c3ccncc3)cc12 [GW630823] | 0 |
| C[C@@H]1CCN(C(=O)CO)C[C@@H]1N(C)c1ncnc2[nH]ccc12 | 19 |
| Cn1cc(-c2ccc3c(c2)CCN3C(=O)Cc2cccc(C(F)(F)F)c2)c2c(N)ncnc21 [GSK2606414] | 0 |
| Cl.Cn1ccc(-c2cccc(Nc3ccnc4cc(-c5nccs5)ccc34)c2)n1 [GW525701] | 29 |
| CCc1nc(-c2cccc(N(C)S(=O)(=O)c3ccccc3)c2)c(-c2ccnc(Nc3ccc(N4CCN(C(C)=O)CC4)nc3)n2)s1 [GSK1645895] | 0 |
| CN1CCC(n2cnc(-c3ccc(F)cc3)c2-c2ccnc(NC3CCNCC3)n2)CC1 [SB-229482] | 47 |
| Nc1nc(-c2cccnc2)c(-c2ccnc3ccccc23)s1 [GW684083] | 0 |
| O=C(CCO)NCCn1ccc2ncnc(Nc3ccc(Oc4cccc(C(F)(F)F)c4)c(Cl)c3)c21 | 0 |
| O=C(NCCCN1CCCC1=O)c1cnc(NCc2cc(Cl)ccc2Cl)nc1NC1CCNCC1 | 1 |
| Fc1ccc(Nc2nccc(-c3c(-c4ccc(Cl)cc4)nn4ncccc34)n2)cc1F [GW829058] | 0 |
| c1ccc(-c2ccc3c(-c4ccnc(Nc5ccc6c(c5)OCCO6)n4)cnn3n2)cc1 [GW818941] | 0 |

Source: paper PMC5540273 (PLoS ONE, 2017)
